This is an account of results in the supplement of paper PMC13380429.

Structures can show the parent of a compound that is named as a salt. Unmarked numbers belong to inactive results.

This test concerns Vero E6 infected with SARS-CoV-2. Kind of test: inhibition of SARS-CoV-2 cytopathic effect; higher = more antiviral protection, active = above 15. Particulars: 10000 nM; 48 h. On the technique in general: Protection from cytopathic effect is a common read-out in antiviral testing.
With `CS(=O)(=O)c1ccc(Cn2c3c(c4cc(F)cc(F)c42)CCCC3CC(=O)O)cc1` (stereo not given), the “inhibition of SARS-CoV-2 cytopathic effect” value (“inhibition” below) is -1.55%.
Then `COc1ccc(CC(C)NCC(O)c2ccc(O)c(NC=O)c2)cc1` (stereo not given) [formoterol], with 10.8%; and `Brc1ccc(NC2C3CC4CC(C3)CC2C4)cc1` (stereo not given) [bromantan], with 1.67%; and `O=[N+]([O-])c1cc(Cl)ccc1S(=O)(=O)N1CCN(Cc2ccccc2)CC1`, with -1.65%.
In the case of `c1cc(Nc2cc(C3CC3)n[nH]2)nc(Nc2ccc3[nH]cnc3c2)n1`, the “inhibition” value is 5.62%.
Then `Oc1cc2c(cc1O)[C@@H]1c3ccc(O)c(O)c3OC[C@]1(O)C2` [hematoxylin], with 1.62%.
For `C=CC1=C(C)C2=CC3=NC(=C(CC(=O)O)C4=NC(=C(C)C4=C(O)O)C=c4[nH]c(c(C)c4CC)=CC1=N2)C(CCC(=O)O)C3C` (stereo not given) [chlorophyllin] the value was -10.6%; for `CC(C)COc1ccc(CNC(=O)N(Cc2ccc(F)cc2)C2CCN(C)CC2)cc1` [pimavanserin], 24% (active).
Then `CCCCc1ccc(O)cc1O` [rucinol], with 0.4%; and `CC(C)(N)CC12CC3CC(CC(C3)C1)C2` [somantadine], with -6.1%; and `O=C1CN(/N=C/c2ccc([N+](=O)[O-])o2)C(=O)N1` [nitrofurantoin], with 1.5%.
For the molecule `Cc1c(CC(C)(C)C(=O)O)n(Cc2ccc(Cl)cc2)c2ccc(F)cc12`, the “inhibition” value is 1.6%.
As to `C[C@@H]1[C@H](O)[C@@H](C)/C=C/C=C/C=C/C=C/C=C/C=C/C=C/[C@H](O[C@@H]2O[C@H](C)[C@@H](O)[C@H](N)[C@@H]2O)C[C@@H]2O[C@](O)(C[C@@H](O)C[C@@H](O)[C@H](O)CC[C@@H](O)C[C@@H](O)CC(=O)O[C@H]1C)C[C@H](O)[C@H]2C(=O)O` [amphotericin-b], the “inhibition” value is 3.31%.
For `C[C@]1(O)C[C@@H](c2nc(-c3ccc4ccc(-c5ccccc5)nc4c3)c3c(N)nccn32)C1` [linsitinib] the value was 1.2%.
Then `CC/C(=C(/CC)c1ccc(OP(=O)(O)O)cc1)c1ccc(OP(=O)(O)O)cc1` [fosfestrol], with -0.17%; and `C=C[C@@](C)(/C=C/c1ccc(O)cc1)CCC=C(C)C` [bakuchiol], with 0.79%; and `CC(C)[N+](C)(CCC(C(N)=O)(c1ccccc1)c1ccccc1)C(C)C` [isopropamide-iodide], with 1.2%.
Then `CN(C)CCc1c[nH]c2ccc(Cn3cncn3)cc12` [rizatriptan], with -1.6%.
With `Cc1cc(Nc2ncc(Cl)c(Nc3ccccc3S(=O)(=O)C(C)C)n2)c(OC(C)C)cc1C1CCNCC1` [ceritinib], the “inhibition” value was 58.8% (active).
Then `CCCCCCCCCC(=O)OCCN1CCN(CCCN2c3ccccc3Sc3ccc(C(F)(F)F)cc32)CC1` [fluphenazine-decanoate], with -9.75%.
Then `Clc1ccc2c(NCCNc3ccnc4cc(Cl)ccc34)ccnc2c1`, with 0%; and `CC(O)(C(=O)Nc1ccc(S(=O)(=O)c2ccccc2)cc1)C(F)(F)F` (stereo not given), with 14.1%; and `Cn1c(=O)c2c(ncn2CC2OCCO2)n(C)c1=O` [doxofylline], with -0.77%.
Then `CN1C[C@@H]2CN(c3ccc(-c4ccccc4)nn3)C[C@@H]2C1`, with -3.37%; and `CSCC1CN(/N=C/c2ccc([N+](=O)[O-])o2)C(=O)O1` (stereo not given) [inimur], with 0.52%.
As for `NCCCC[C@H](NC(=O)[C@@H]1CCCN1C(=O)[C@@H]1CSSC[C@H](N)C(=O)N[C@@H](Cc2ccc(O)cc2)C(=O)N[C@@H](Cc2ccccc2)C(=O)N[C@@H](CCC(N)=O)C(=O)N[C@@H](CC(N)=O)C(=O)N1)C(=O)NCC(N)=O` [lypressin], the “inhibition” value was 0.67%.
Regarding `CCCCC/C=C\C/C=C\CCCCCCCC(=O)NCCCC(=O)O` [GABA-linoleamide], the “inhibition” value is -0.15%.
Then `CCCCCCCCCCOc1cc2c(O)c(C(=O)OCC)cnc2cc1OCC` [decoquinate], with 2.03%.
For `NC(=O)c1nc(F)cnc1O` [favipiravir], the “inhibition” value was -6.81%.
For `Cc1ncc(COP(=O)([O-])[O-])c(CN(CCN(CC(=O)O)Cc2c(COP(=O)([O-])O)cnc(C)c2O)CC(=O)O)c1O.[Mn].[Na+].[Na+].[Na+]` [Mangafodipir (trisodium)] the value was -3.61%.
For `O=C(c1ccc(F)cc1)C1CCN(CCn2c(=O)[nH]c3ccccc3c2=O)CC1` [ketanserin] the value was -1.33%.
Then `Cc1ccc(Cl)c(OCC(O)CNC(C)(C)C)c1` (stereo not given) [bupranolol], with -0.94%; and `Cc1c(Cl)cccc1S(=O)(=O)Nc1nc(CC(=O)N2CCN(C)CC2)cs1`, with 2.25%; and `C[C@@H](O)[C@H]1C(=O)N2C(C(=O)[O-])=C(SC3Cn4cnc[n+]4C3)[C@H](C)[C@H]12` (stereo not given in full) [biapenem], with -0.14%.
Regarding `O=S(=O)(/N=C/c1c(O)ccc2ccccc12)c1cccs1`, the “inhibition” value is 0.08%.
For `O=C(CCCCCCC(=O)Nc1cccnc1)NO` [pyroxamide] the value was -5.97%.
Turning to `CCOC(=O)[C@@H](N)Cc1ccc(-c2cc(O[C@H](c3ccc(Cl)cc3-n3ccc(C)n3)C(F)(F)F)nc(N)n2)cc1` [telotristat-ethyl], the “inhibition” value was 2.26%.
Then `CC(NCCC(c1ccccc1)c1ccccc1)c1ccccc1` (stereo not given) [fendiline], with 11.9%; and `Nc1ncc(Cc2ccc(Br)cc2)s1`, with 2.73%.
As to `CO/N=C(\C(=O)N[C@@H]1C(=O)N2C(C(=O)O)=C(Cn3ccc(=N)n3CCO)CS[C@H]12)c1csc(N)n1` [Cefoselis sulfate], the “inhibition” value is 1.21%.
